The text below walks through data of PubChem BioAssay.

Activity calls are given as the source filed them.

This experiment in a line: optical density change of DRC41 E. coli – strain DRC41, OD650, 24 h, E. coli filamentation project, primary screen (AID 1093).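 Note: MC1000 strain lacking acrAB efflux and sulA so SOS filamentation is blocked; test concentration not given here.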 The note with it: E. coli DRC41 growth, higher = more signal, called active from +8 up or from −8 down.
For `O=C1C=C[C@@H](O)[C@@H]2[C@@H]3C(=O)N(C4CCCCC4)C(=O)[C@@H]3CC[C@@H]12`, the z-score is -0.115 (inactive).
Turning to `C[C@@H]1CC[C@H]2C(=O)OC(Cc3ccccc3)CN2[C@H]1c1ccc(Br)cc1` (stereo partly specified), the z-score is 0.823 (inactive).
The result for `O=C1[C@H]2[C@H]3[C@H](O)[C@H](O)CC(=NO[C@@H]4O[C@H](CO)[C@@H](O)[C@H](O)[C@H]4O)[C@H]3CC[C@H]2C(=O)N1c1ccc(F)cc1F` reads 0.356 (inactive); that for `COc1ccc(COC(=O)NN=C2C[C@@H](O)[C@@H](O)[C@@H]3[C@@H]4C(=O)N([C@@H](C)c5ccccc5)C(=O)[C@@H]4CC[C@H]23)cc1`, 0.92 (inactive).
Turning to `CC(=O)OC[C@H]1O[C@H](CC=NO[C@H](C)c2cn([C@@H]3COC[C@H]3O)nn2)C=C[C@@H]1OC(C)=O`, the z-score is -0.763 (inactive).
`COc1ccc(O[C@H]2C=C[C@@H](c3ccccc3)O[C@@H]2CO)cc1`: the z-score is 0.299 (inactive).
Regarding `CCOC(=O)[C@H](Cc1ccccc1)NC(=O)CCC1CC(OC(=O)NCCc2ccc(F)cc2)CC2(CCCC(COC(=O)NCCOc3ccccc3)O2)O1` (stereo partly specified), the z-score is 0.384 (inactive).
For the compound `O=C1C[C@@H](O)[C@@H](O)[C@@H]2[C@@H]3C(=O)N(C4CCCCC4)C(=O)[C@@H]3CC[C@@H]12`, the z-score was 0.536 (inactive).
Consider `CC(CCN1CCCCc2nc(C)c(C)cc21)=NO[C@@H](C)c1cc(-c2c(C)cc(C)cc2C)no1`, for which the z-score was 0.486 (inactive).
Take `CCOC(=O)[C@H](CC(C)C)NC(=O)CCC1CC(OC(=O)NCc2ccc3c(c2)OCO3)CC2(CCCC(COC(=O)NCCOc3ccccc3)O2)O1` (stereo partly specified): the z-score is 0.097 (inactive).
With `C=CC[C@@H]1C=C[C@H](ON=C(C)CCN2CCCc3nc(C)c(C)cc32)[C@@H](CO)O1`, the z-score is 1.05 (inactive).
`O=C1CCCC=C1C(O)C1CCCCC1` (stereo unspecified): the z-score is 0.805 (inactive).
Turning to `CO[C@H]1COC(=O)CC=C[C@H](C)[C@H](OC)COC(=O)[C@@H](C)NC(=O)CC=C[C@@H]1C`, the z-score is -0.159 (inactive).
Consider `COC(=O)CC=C[C@@H](C)[C@@H](C=NOC[C@@H](C)[C@H](OCc1ccccc1)C(C)C)OC`, for which the z-score was -0.0725 (inactive).
With `CC(C)CON=C1C[C@@H](O)[C@@H](O)[C@@H]2[C@@H]3C(=O)N(C(C)(C)C)C(=O)[C@@H]3CC[C@@H]12`, the z-score was 0.222 (inactive).
The result for `CC1(C)O[C@H]2OC([C@H](O)CON3C(=O)c4ccccc4C3=O)[C@H](O)[C@H]2O1` (stereo partly specified) reads 0.742 (inactive); that for `CCOC(=O)CCN1C(=O)[C@H]2[C@H]3[C@H](O)[C@H](O)CC(=NNC(=O)OCC)[C@H]3CC[C@H]2C1=O`, -0.637 (inactive).
For the compound `CCN(CC)CC(O)CN1CCCCc2nc(C)c(C)cc21` (stereo unspecified), the z-score was -0.0207 (inactive).
The same measure for `CC(C)=NO[C@@H](C)c1cn([C@H](CO)Cc2ccccc2)nn1`: -0.409 (inactive).
The result for `O=C(NN=C1C[C@@H](O)[C@@H](O)[C@@H]2[C@@H]3C(=O)N(Cc4ccccc4)C(=O)[C@@H]3CC[C@H]12)OCc1ccccc1` reads 0.399 (inactive).
For the compound `CCOC(=O)CCN1C(=O)[C@H]2[C@H]3[C@H](O)[C@H](O)CC(=NOCC=C(C)CCC=C(C)C)[C@H]3CC[C@H]2C1=O`, the z-score was 0.857 (inactive).
The same measure for `CC(=O)OC[C@H]1O[C@@H](ON=C2[C@H]3CCn4c(=O)n(-c5ccccc5)c(=O)n4[C@H]3[C@H](O)[C@@H]3O[C@H]23)[C@H](OC(C)=O)[C@@H](OC(C)=O)[C@@H]1OC(C)=O`: 0.0967 (inactive); for `O=C1CCCC=C1C(O)COCc1ccccc1` (stereo unspecified): 0.202 (inactive).
Consider `C[C@H]1CC[C@@H](C(=O)O)N[C@@H]1c1cccc(N2CCCC2=O)c1`, for which the z-score is 0.816 (inactive).
The same measure for `COC(=O)[C@H](C)NC(=O)CCC1CC(OC(=O)NCc2ccc3c(c2)OCO3)CC2(CCCC(COC(=O)NCCCN3CCCC3=O)O2)O1` (stereo partly specified): -0.223 (inactive).
Turning to `CC(C)(C)N1C(=O)[C@H]2[C@@H]3C(=CC[C@H]2C1=O)C(=O)[C@H]1O[C@H]1[C@H]3O`, the z-score was -2 (inactive).
For the compound `CCOC(=O)NN=C1C[C@@H](O)[C@@H](O)[C@@H]2[C@@H]3C(=O)N(C[C@@H]4CCCO4)C(=O)[C@@H]3CC[C@H]12`, the z-score is 0.416 (inactive).
The result for `CC(C)=CCCC(C)=CCON=C1C[C@@H](O)[C@@H](O)[C@@H]2[C@@H]3C(=O)N(Cc4ccc5c(c4)OCO5)C(=O)[C@@H]3CC[C@H]12` reads 0.103 (inactive); that for `CC(=O)OC[C@H]1O[C@H](CC=NOC(C)CN2CCCCc3nc(C)c(C)cc32)C=C[C@@H]1OC(C)=O` (stereo partly specified), 0.522 (inactive).
The same measure for `CCOC(=O)[C@H](Cc1ccccc1)NC(=O)CCC1CC(OC(=O)NCCc2ccc(F)cc2)CC2(CCCC(COC(=O)NCc3cccc(C(F)(F)F)c3)O2)O1` (stereo partly specified): 0.468 (inactive); for `O=C1C=C[C@@H](O)[C@@H]2[C@@H]3C(=O)N(Cc4ccc5c(c4)OCO5)C(=O)[C@@H]3CC[C@@H]12`: 0.446 (inactive).
The same measure for `O=C1CCCC=C1C(O)c1ccc([N+](=O)[O-])cc1` (stereo unspecified): 0.999 (inactive); for `COC(=O)CC=C[C@@H](C)[C@@H](C=NOC(C)CN1CCCCc2nc(C)c(C)cc21)NS(=O)(=O)c1ccc(C)cc1` (stereo partly specified): 0.86 (inactive).
As to `CC(CCC(=O)OC[C@H]1O[C@H](C#Cc2ccccc2)C=C[C@@H]1Oc1ccc(C)cc1)=NOC(C)CN1CCCc2nc(C)c(C)cc21` (stereo partly specified), the z-score is 0.915 (inactive).
`CCN1C(=O)[C@H]2[C@H]3[C@H](O)[C@H](O)CC(=NO[C@H](C)c4cn([C@@H]5COC[C@H]5O)nn4)[C@@H]3CC[C@H]2C1=O`: the z-score is 0.445 (inactive).
On to `COc1ccc(-c2cnnc(CCCn3ccnc3-c3ccccc3)n2)cc1`, for which the z-score was 0.222 (inactive).
